Measurements from the supplement of paper PMC10849652.
Targets with a hit are over-represented here; the source holds about 8,800 in all. About 0.5% of all pairs of compound and target were hits.

Assays:
Test in all cases: log2 fold change, soluble protein after heating vs DMSO (PISA); higher = thermal stabilisation; K562 lysate, 10 uM; active = over 0.2 and 3.5 SD of the protein, either way, in both replicates (recomputed)
[1] = compound: CN1CC[C@H](c2c(O)cc(O)c3c(=O)cc(-c4ccccc4Cl)oc23)[C@H](O)C1 [alvocidib]
Outline: (§1)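 Pellets of K562 cells were dounce-homogenised in PBS pH 7.4 with 1 mM MgCl2, and the crude extract was held at 1 mg/mL protein for a 30 min treatment with 10 μM compound. Aliquots were heated for 3 min over 48°C-58°C and pooled before NP-40 was added to 0.5% at 4°C. The supernatant from 21,000xg for 90 min was quantified by TMTpro 16plex LC-MS/MS with channel sums equalised. Values are reported from duplicates as log-two fold change in thermal stability relative to solvent controls.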

[2] = compound: CN1CCc2c(c3ccccc3n2Cc2ccc(C(=O)NO)cc2)C1 [Tubastatin A]
Outline: as §1

[3] = compound: CNC(=O)C1=CC=CC=C1NC2=NC(=NC=C2Cl)NC3=C(C=C(C=C3)N4CCOCC4)OC
Outline: as §1

[4] = compound: CNC(=O)c1ccc(Nc2ncc(C(F)(F)F)c(NCc3nccnc3N(C)S(C)(=O)=O)n2)cc1 [defactinib]
Outline: as §1

[5] = compound: CNc1nc(-c2ccc3c(N)n[nH]c3c2)cc(N2C[C@@H](C(=O)NC3CCCCC3)CC[C@H]2C)n1
Outline: as §1

[6] = compound: COC(=O)N[C@@H](C)CNc1nccc(-c2cn(C(C)C)nc2-c2cc(Cl)cc(NS(C)(=O)=O)c2F)n1 [encorafenib]
Outline: as §1

[7] = compound: COC(=O)[C@H](CCSC)NC(=O)C1=C(C=C(C=C1)NC[C@H](CS)N)C2=CC=CC=C2
Outline: as §1

[8] = compound: COc1cc(Nc2ncc3c(n2)-c2ccc(Cl)cc2C(c2c(F)cccc2OC)=NC3)ccc1C(=O)O [alisertib]
Outline: as §1

[9] = compound: COc1cc2nc(-c3cc(F)ccc3O)nc(N[C@@H]3CNC[C@H]3C(C)(C)O)c2cc1OC
Outline: as §1

[10] = compound: COc1cc2ncnc(Nc3ccc(F)c(Cl)c3)c2cc1OCCCN1CCOCC1 [gefitinib]
Outline: as §1

[11] = compound: CS(=O)(=O)CCNCc1ccc(-c2ccc3ncnc(Nc4ccc(OCc5cccc(F)c5)c(Cl)c4)c3c2)o1 [lapatinib]
Outline: as §1

[12] = compound: CS(=O)(=O)N1CCN(Cc2cc3nc(-c4cccc5[nH]ncc45)nc(N4CCOCC4)c3s2)CC1 [pictilisib]
Outline: as §1

[13] = compound: C[C@@H](Oc1cc(-c2cnn(C3CCNCC3)c2)cnc1N)c1c(Cl)ccc(F)c1Cl [crizotinib]
Outline: as §1

[14] = compound: C[C@H](C1=CC=C(C=C1)C(=O)NC2=C3C=CNC3=NC=C2)N
Outline: as §1

[15] = compound: C[C@H](Nc1ncnc2nc[nH]c12)c1cc2cccc(Cl)c2c(=O)n1-c1ccccc1 [duvelisib]
Outline: as §1

[16] = compound: Cc1cc(Nc2cc(CN3CCOCC3)c3nc(C)c(Cc4ccc(Cl)cc4F)n3n2)n[nH]1 [gandotinib]
Outline: as §1

[17] = compound: Cc1cc(Nc2cc(N3CCN(C)CC3)nc(Sc3ccc(NC(=O)C4CC4)cc3)n2)n[nH]1 [tozasertib]
Outline: as §1

[18] = compound: Cc1ccc(-n2nc(C(C)(C)C)cc2NC(=O)Nc2ccc(OCCN3CCOCC3)c3ccccc23)cc1 [doramapimod]
Outline: as §1

[19] = compound: Cc1ccc(NC(=O)c2ccc(CN3CC[C@H](N(C)C)C3)c(C(F)(F)F)c2)cc1Nc1nccc(-c2cncnc2)n1 [bafetinib]
Outline: as §1

[20] = compound: Cc1cccc(CC(=O)N2CCc3c2ccc(-c2cn(C)c4ncnc(N)c24)c3F)n1
Outline: as §1

Measured: log2 fold change

KSR1 (UniProt Q8IVT5)
inactive: [1] 0.214 | [2] -0.086 | [3] -0.042 | [4] -0.045 | [5] -0.038 | [6] 0.075 | [7] 0.257 | [8] 0.028 | [9] 0.115 | [10] -0.016 | [11] -0.107 | [12] 0.064 | [13] -0.015 | [14] 0.006 | [15] -0.026 | [16] -0.087 | [17] 0.017 | [18] -0.065 | [19] -0.038 | [20] -0.156

LPIN1 isoform 7 (UniProt Q14693)
inactive: [1] -0.054 | [2] -0.05 | [3] -0.006 | [4] 0.003 | [5] -0.1 | [6] 0.089 | [7] -0.064 | [8] -0.028 | [9] 0.007 | [10] -0.04 | [11] -0.052 | [12] -0.082 | [13] -0.035 | [14] -0.069 | [15] -0.097 | [16] -0.005 | [17] 0.012 | [18] 0.013 | [19] -0.04 | [20] 0.097

KLC2 (UniProt Q9H0B6)
inactive: [1] -0.034 | [2] -0.072 | [3] 0.004 | [4] -0.048 | [5] -0.006 | [6] 0.01 | [7] 0.043 | [8] -0.038 | [9] 0.001 | [10] -0.098 | [11] -0.012 | [12] -0.057 | [13] -0.047 | [14] 0.025 | [15] -0.031 | [16] -0.145 | [17] 0.012 | [18] 0.065 | [19] -0.043 | [20] 0.074

LUZP1 (UniProt Q86V48)
Chain of UniProt Q86V48 (Q86V48 whole entry, looked up): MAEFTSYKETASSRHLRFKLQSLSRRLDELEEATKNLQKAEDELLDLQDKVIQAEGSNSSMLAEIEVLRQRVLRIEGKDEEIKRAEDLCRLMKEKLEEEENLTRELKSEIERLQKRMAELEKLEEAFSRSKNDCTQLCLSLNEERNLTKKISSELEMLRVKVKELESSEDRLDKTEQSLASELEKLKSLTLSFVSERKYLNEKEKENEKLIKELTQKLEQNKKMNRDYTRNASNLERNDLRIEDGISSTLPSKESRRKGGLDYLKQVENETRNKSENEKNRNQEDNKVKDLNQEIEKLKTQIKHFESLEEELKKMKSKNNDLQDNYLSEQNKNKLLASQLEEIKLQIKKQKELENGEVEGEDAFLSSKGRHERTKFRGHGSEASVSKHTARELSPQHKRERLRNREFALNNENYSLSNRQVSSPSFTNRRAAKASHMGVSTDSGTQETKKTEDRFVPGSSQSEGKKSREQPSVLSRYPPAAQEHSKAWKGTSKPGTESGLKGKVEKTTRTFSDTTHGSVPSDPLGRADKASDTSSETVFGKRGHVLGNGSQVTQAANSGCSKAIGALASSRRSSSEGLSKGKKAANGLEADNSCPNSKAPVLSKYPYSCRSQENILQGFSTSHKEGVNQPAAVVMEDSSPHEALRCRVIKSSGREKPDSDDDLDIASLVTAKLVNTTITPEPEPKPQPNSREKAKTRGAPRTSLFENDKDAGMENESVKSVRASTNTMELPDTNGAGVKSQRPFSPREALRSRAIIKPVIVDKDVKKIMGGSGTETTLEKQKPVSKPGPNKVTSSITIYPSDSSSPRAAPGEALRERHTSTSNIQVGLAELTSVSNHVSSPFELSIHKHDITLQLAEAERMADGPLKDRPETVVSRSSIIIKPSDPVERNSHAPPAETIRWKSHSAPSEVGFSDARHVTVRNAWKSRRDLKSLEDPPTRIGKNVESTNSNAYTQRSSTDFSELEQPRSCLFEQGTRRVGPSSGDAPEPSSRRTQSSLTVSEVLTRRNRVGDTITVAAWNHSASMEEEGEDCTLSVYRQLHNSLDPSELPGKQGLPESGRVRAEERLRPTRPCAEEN
inactive: [1] -0.027 | [2] -0.061 | [3] 0.099 | [4] -0.056 | [5] 0.004 | [6] 0.023 | [7] -0.074 | [8] -0.014 | [9] 0.012 | [10] 0.039 | [11] -0.006 | [12] -0.02 | [13] -0.012 | [14] 0.008 | [15] -0.026 | [16] 0.036 | [17] -0.011 | [18] -0.009 | [19] -0.034 | [20] -0.011

MAP2K3 isoform 3 (UniProt P46734)
Chain of UniProt P46734 (P46734 whole entry, looked up): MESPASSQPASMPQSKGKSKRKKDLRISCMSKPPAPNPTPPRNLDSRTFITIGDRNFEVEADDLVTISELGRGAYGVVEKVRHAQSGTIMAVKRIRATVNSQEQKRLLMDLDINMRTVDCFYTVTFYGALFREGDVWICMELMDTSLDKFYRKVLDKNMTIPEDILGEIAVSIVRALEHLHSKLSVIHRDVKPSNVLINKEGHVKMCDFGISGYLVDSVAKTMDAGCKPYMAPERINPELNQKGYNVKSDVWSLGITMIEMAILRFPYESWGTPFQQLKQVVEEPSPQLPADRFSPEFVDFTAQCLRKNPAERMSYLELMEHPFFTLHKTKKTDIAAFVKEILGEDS
inactive: [1] 0.05 | [2] -0.066 | [3] 0.139 | [4] 0.017 | [5] -0.055 | [6] -0.011 | [7] 0.169 | [8] 0 | [9] -0.171 | [10] -0.087 | [11] -0.014 | [12] -0.102 | [13] -0.043 | [14] -0.021 | [15] 0.124 | [16] 0.038 | [17] 0.017 | [18] -0.047 | [19] -0.012 | [20] -0.035

KRR1 (UniProt Q13601)
Chain of UniProt Q13601 (Q13601 whole entry, looked up): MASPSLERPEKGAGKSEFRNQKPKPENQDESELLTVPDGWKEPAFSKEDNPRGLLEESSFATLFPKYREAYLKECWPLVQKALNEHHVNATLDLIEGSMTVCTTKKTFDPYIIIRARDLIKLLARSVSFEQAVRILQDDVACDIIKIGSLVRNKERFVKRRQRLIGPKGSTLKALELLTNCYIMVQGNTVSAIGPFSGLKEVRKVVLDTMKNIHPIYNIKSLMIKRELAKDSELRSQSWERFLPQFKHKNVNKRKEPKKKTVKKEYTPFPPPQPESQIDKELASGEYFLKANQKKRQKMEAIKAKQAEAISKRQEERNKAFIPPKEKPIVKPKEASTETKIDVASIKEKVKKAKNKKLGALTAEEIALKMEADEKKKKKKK
inactive: [1] 0.028 | [2] -0.033 | [3] -0.054 | [4] 0.01 | [5] -0.005 | [6] 0.092 | [7] 0.023 | [8] 0.032 | [9] 0.046 | [10] -0.014 | [11] -0.039 | [12] 0.03 | [13] -0.228 | [14] 0.05 | [15] -0.037 | [16] -0.097 | [17] -0.038 | [18] 0.127 | [19] -0.039 | [20] 0.002

LAMP1 (UniProt P11279)
Chain of UniProt P11279 (P11279 whole entry, looked up): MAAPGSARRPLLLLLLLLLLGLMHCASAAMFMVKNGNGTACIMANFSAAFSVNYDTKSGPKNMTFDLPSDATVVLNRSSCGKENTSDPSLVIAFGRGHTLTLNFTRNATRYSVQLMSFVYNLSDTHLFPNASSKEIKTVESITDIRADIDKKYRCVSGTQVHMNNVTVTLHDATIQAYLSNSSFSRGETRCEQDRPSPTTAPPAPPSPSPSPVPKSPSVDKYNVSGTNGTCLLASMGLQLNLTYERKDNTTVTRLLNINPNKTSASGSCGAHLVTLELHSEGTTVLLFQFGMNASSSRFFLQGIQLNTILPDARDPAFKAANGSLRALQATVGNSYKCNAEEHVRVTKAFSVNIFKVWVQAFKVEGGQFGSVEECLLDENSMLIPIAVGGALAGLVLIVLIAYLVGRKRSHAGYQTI
inactive: [1] -0.242 | [2] 0.051 | [3] -0.013 | [4] -0.03 | [5] 0.059 | [6] 0.015 | [7] -0.047 | [8] 0.017 | [9] 0.028 | [10] 0.053 | [11] -0.033 | [12] -0.014 | [13] -0.014 | [15] 0.005 | [17] -0.05 | [18] -0.044 | [19] -0.065 | [20] 0.172
active: [14] -0.496 | [16] 0.241

MARK1 (UniProt Q9P0L2)
inactive: [1] -0.053 | [2] -0.087 | [3] -0.27 | [4] -0.267 | [5] 0.072 | [6] 0.075 | [7] 0.226 | [8] -0.007 | [9] -0.134 | [10] -0.004 | [11] 0.037 | [12] -0.065 | [13] -0.175 | [14] 0.026 | [15] -0.002 | [16] -0.192 | [17] -0.084 | [18] 0.155 | [19] -0.034 | [20] 0.05

MORC3 (UniProt Q14149)
inactive: [1] -0.015 | [2] -0.098 | [3] 0.017 | [4] 0.018 | [5] -0.028 | [6] 0.007 | [7] 0.038 | [8] -0.003 | [9] 0.021 | [10] -0.01 | [11] 0.021 | [12] -0.037 | [13] -0.02 | [14] 0.005 | [15] -0.001 | [16] -0.053 | [17] 0.001 | [18] 0.024 | [19] -0.001 | [20] 0.014

MRPL28 (UniProt Q13084)
active: [14] 0.482
inactive: [1] 0.261 | [2] -0.074 | [3] -0.11 | [4] 0.039 | [5] 0.001 | [6] 0.026 | [7] -0.026 | [8] 0.045 | [9] -0.02 | [10] 0.072 | [11] -0.046 | [12] 0.03 | [13] -0.08 | [15] 0.043 | [16] -0.246 | [17] 0.059 | [18] -0.012 | [19] -0.04 | [20] -0.228

MBLAC2 (UniProt Q68D91)
Chain of UniProt Q68D91 (Q68D91 whole entry, looked up): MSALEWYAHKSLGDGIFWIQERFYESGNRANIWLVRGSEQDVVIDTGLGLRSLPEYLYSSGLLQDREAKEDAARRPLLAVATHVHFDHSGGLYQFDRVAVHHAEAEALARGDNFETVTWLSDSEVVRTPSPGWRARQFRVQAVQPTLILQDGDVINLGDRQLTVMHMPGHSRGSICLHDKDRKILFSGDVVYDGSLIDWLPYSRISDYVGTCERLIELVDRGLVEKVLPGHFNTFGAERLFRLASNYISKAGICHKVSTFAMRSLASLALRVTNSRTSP
inactive: [1] -0.011 | [2] 0.033 | [3] 0.041 | [4] 0.059 | [5] -0.096 | [6] 0.06 | [7] -0.003 | [8] 0.005 | [9] 0.013 | [10] 0.033 | [11] -0.012 | [12] -0.008 | [13] 0.025 | [14] -0.027 | [15] 0.038 | [16] 0.036 | [17] 0.084 | [18] 0.033 | [19] -0.049 | [20] 0.006

KLC1 isoform 6 (UniProt Q07866)
Chain of UniProt Q07866 (Q07866 whole entry, looked up): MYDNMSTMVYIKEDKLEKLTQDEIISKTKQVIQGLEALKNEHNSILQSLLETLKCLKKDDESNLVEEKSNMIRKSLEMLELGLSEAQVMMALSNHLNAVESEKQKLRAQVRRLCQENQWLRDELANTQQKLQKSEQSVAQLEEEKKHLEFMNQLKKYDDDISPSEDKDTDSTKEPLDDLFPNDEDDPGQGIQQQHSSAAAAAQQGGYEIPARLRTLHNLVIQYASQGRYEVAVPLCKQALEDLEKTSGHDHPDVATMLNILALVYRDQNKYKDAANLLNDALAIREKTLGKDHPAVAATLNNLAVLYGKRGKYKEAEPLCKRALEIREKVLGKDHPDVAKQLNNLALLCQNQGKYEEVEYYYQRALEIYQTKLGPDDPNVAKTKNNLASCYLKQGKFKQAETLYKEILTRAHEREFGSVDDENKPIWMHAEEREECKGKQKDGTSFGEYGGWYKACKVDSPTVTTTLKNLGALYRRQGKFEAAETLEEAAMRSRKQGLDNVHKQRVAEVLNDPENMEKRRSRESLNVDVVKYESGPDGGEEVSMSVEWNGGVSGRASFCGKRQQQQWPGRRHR
inactive: [1] -0.015 | [2] -0.038 | [3] 0.02 | [4] -0.003 | [5] -0.018 | [6] 0.002 | [7] 0.002 | [8] 0.002 | [9] 0.014 | [10] -0.009 | [11] -0.011 | [12] -0.001 | [13] 0 | [14] -0.009 | [15] -0.031 | [16] -0.073 | [17] -0.004 | [18] 0.026 | [19] -0.008 | [20] 0.005

MLLT11 (UniProt Q13015)
Chain of UniProt Q13015 (Q13015 whole entry, looked up): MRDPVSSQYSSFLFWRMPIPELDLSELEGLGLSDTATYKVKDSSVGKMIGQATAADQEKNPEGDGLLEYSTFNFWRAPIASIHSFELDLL
active: [18] 0.447
inactive: [1] 0.056 | [2] -0.052 | [3] 0.108 | [4] 0.086 | [5] -0.019 | [6] 0.138 | [7] 0.099 | [8] 0.115 | [9] 0.067 | [10] 0.023 | [11] 0.051 | [12] 0.237 | [13] 0 | [14] 0.025 | [15] 0.002 | [16] 0.329 | [17] 0.087 | [19] -0.017 | [20] 0.084

LRCH3 (UniProt Q96II8)
Chain of UniProt Q96II8 (Q96II8 whole entry, looked up): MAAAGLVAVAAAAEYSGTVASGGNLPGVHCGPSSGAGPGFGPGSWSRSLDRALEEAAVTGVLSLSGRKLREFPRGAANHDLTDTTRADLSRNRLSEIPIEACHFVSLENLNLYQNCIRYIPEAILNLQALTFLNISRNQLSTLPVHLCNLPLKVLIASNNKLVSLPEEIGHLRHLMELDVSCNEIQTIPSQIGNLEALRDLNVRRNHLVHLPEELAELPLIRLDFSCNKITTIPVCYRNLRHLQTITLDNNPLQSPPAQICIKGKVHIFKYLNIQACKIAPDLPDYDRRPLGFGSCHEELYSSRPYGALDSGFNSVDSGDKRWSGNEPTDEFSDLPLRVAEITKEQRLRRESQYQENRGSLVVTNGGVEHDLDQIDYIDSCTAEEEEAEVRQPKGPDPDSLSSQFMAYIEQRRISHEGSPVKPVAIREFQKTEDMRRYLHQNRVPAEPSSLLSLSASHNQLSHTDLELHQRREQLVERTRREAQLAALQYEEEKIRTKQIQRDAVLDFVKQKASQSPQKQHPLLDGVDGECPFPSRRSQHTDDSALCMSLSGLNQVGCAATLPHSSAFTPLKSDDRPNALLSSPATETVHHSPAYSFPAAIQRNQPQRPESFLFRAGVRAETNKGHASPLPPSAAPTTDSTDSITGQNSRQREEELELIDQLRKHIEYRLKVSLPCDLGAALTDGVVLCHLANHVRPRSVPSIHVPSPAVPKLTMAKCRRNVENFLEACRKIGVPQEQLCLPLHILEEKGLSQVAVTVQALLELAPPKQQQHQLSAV
inactive: [1] 0 | [2] -0.238 | [3] -0.003 | [4] -0.002 | [5] 0.069 | [6] 0.021 | [7] 0.045 | [8] 0.021 | [9] -0.012 | [10] -0.075 | [11] -0.008 | [12] -0.08 | [13] -0.114 | [14] -0.046 | [15] -0.012 | [16] 0.027 | [17] 0.012 | [18] 0.099 | [19] -0.104 | [20] 0.059

MED8 isoform 2 (UniProt Q96G25)
Chain of UniProt Q96G25 (Q96G25 whole entry, looked up): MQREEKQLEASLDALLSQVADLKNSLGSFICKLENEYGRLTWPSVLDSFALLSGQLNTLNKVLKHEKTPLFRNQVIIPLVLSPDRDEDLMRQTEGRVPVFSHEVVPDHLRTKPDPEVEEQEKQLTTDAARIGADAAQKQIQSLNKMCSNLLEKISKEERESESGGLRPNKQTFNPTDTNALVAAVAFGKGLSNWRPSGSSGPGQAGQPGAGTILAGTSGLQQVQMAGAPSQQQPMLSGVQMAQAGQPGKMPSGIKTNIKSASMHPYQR
inactive: [1] 0.026 | [2] -0.048 | [3] 0.023 | [4] -0.009 | [5] 0.045 | [6] 0.056 | [7] -0.113 | [8] -0.07 | [9] 0.059 | [10] -0.038 | [11] 0.005 | [12] -0.051 | [13] 0.014 | [15] 0.023 | [16] -0.026 | [17] 0.047 | [18] 0.069 | [19] -0.031 | [20] -0.044
active: [14] 0.269

MAPK6 (UniProt Q16659)
Chain of UniProt Q16659 (Q16659 whole entry, looked up): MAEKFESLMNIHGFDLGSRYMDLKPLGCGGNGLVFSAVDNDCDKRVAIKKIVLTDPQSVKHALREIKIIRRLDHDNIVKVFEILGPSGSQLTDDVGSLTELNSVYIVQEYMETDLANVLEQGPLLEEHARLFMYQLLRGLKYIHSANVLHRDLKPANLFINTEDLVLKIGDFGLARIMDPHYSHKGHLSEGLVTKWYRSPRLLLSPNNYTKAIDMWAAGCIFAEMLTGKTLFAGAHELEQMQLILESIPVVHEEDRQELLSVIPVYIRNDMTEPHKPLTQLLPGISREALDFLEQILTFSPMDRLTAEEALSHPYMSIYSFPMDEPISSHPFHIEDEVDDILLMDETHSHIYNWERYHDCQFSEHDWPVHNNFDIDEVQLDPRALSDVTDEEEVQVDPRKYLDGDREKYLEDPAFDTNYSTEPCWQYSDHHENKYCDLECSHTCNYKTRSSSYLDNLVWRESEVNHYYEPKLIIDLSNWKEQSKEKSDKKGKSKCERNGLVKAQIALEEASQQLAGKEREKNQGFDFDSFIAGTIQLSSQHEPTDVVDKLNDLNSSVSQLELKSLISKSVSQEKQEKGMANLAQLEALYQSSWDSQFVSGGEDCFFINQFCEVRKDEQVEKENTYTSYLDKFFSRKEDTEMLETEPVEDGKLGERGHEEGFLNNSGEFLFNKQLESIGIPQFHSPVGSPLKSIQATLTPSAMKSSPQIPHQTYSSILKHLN
inactive: [1] 0.133 | [2] -0.086 | [3] 0.115 | [4] 0.049 | [5] -0.023 | [6] -0.037 | [7] -0.092 | [8] -0.001 | [9] 0.072 | [10] 0.113 | [11] -0.038 | [12] -0.021 | [13] 0.025 | [14] 0.075 | [15] -0.008 | [16] -0.042 | [17] -0.024 | [18] -0.006 | [19] -0.028 | [20] -0.045
